# Counter-ions that a name gives are not always drawn. A number with no mark means an inactive call.
# Assays:
# Details in all cases: 20 µM
# [1] = test system: Salmonella enterica typhimurium; test: growth AUC normalised to DMSO control (fraction of control); higher = less growth inhibition, active = hit call of the paper
# Outline: (§1)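 Pathogens passaged twice anaerobically were inoculated at a starting OD578 of 0.01 into pre-reduced mGAM plates with drug at 20 μM and 1% DMSO, sealed with breathable membranes. Haemophilus parainfluenzae medium was supplemented with hemin and NAD. OD578 was read hourly for 24 h, with three biological replicates. Growth-curve AUC was computed by the trapezoidal rule up to the exponential-to-stationary transition and normalised to DMSO controls on the same plate.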
# Shigella flexneri = test: as above
# Outline: as §1
# Vibrio cholerae = test: as above
# Outline: as §1
# [2] = test system: Yersinia pseudotuberculosis; test: as above
# Outline: as §1
# P. vulgatus RND KO = test: growth AUC normalised to DMSO control (median) (fraction of control); higher = less growth inhibition, active = hit call of the paper
# Outline: (§2)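 Strains were passaged twice overnight without oxygen, then grown in mGAM in 96-well plates with each approved-drug library compound at 20 μM and 1% DMSO, starting at OD578 0.01. OD578 was read hourly for 24 h inside an anaerobic incubator. Curves were truncated at entry into stationary phase, and the trapezoidal-rule area under the curve was normalised to same-plate vehicle wells. The value is the median across three biological replicates.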
# P. vulgatus WT = test: as above
# Outline: as §2
# [3] = test system: S. enterica typhimurium WT; test: as above
# Outline: as §2
# [4] = test system: S. enterica typhimurium tolC KO; test: as above
# Outline: as §2
# 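Throughout, for growth AUC normalised to DMSO control (median): active when median AUC fell below 0.1.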
Structure (SMILES),growth AUC normalised to DMSO control [1],growth AUC normalised to DMSO control (Shigella flexneri),growth AUC normalised to DMSO control (Vibrio cholerae),growth AUC normalised to DMSO control [2],growth AUC normalised to DMSO control (P. vulgatus RND KO),growth AUC normalised to DMSO control (P. vulgatus WT),growth AUC normalised to DMSO control [3],growth AUC normalised to DMSO control [4]
OCC(O)CN1CCN(c2ccccc2)CC1 (configuration not stated) [Dropropizine],1.02,1.06,1.04,1.01,1.05,1.06,0.991,0.981
CCCCc1cc2ccccc2c(OCCN(C)C)n1 [Dimethisoquin hydrochloride],1,1.03,0.866 (active),1.02,1,1.02,0.997,0.918
C#Cc1cccc(Nc2ncnc3cc(OCCOC)c(OCCOC)cc23)c1 [Erlotinib],1,1.03,1.02,0.995,0.967,0.989,0.997,0.938
CO/N=C(\C(=O)N[C@@H]1C(=O)N2C(C(=O)O)=C(C[N+]3(C)CCCC3)CS[C@H]12)c1csc(N)n1 [Cefepime hydrochloride],0.00376 (active),0.0351 (active),0.178 (active),0.049 (active),0.0104 (active),0.0103 (active),0.00386 (active),0.00189 (active)
CC(=O)OCC(=O)NCCCOc1cccc(CN2CCCCC2)c1 [Roxatidine acetate hydrochloride],0.99,0.981,1,0.939,0.996,0.985,0.994,0.986
COc1ccc(CC(C)NCC(O)c2ccc(O)c(NC=O)c2)cc1 (configuration not stated) [Formoterol fumarate],1.01,1.07,0.995,1.05,1.01,1.02,1.01,0.998
CC(=O)S[C@@H]1CC2=CC(=O)CC[C@]2(C)[C@H]2CC[C@@]3(C)[C@@H](CC[C@@]34CCC(=O)O4)[C@H]12 [Spironolactone],0.983,0.981,0.954,1.02,1.02,1.02,0.998,0.981
COc1ccc2c(c1)c(CC(=O)OCC(=O)O)c(C)n2C(=O)c1ccc(Cl)cc1 [Acemetacin],0.979,0.965,0.985,0.985,0.855,0.866,0.993,0.969
CN(C)CCCOc1nn(Cc2ccccc2)c2ccccc12 [Benzydamine hydrochloride],1,0.958,0.892,0.991,0.993,1.01,0.988,0.959
Oc1ccc(OCc2ccccc2)cc1 [Monobenzone],0.975,0.941,0.982,0.974,0.981,0.992,0.996,0.977
O=C1CC2(CCCC2)CC(=O)N1CCCCN1CCN(c2ncccn2)CC1 [Buspirone hydrochloride],1.01,1.08,1.04,1,1.12,1.11,0.986,0.979
O=C(CCCN1CC=C(n2c(=O)[nH]c3ccccc32)CC1)c1ccc(F)cc1 [Droperidol],0.989,0.985,0.892,0.98,0.982,0.976,0.99,0.936
CN(C)CCCN1c2ccccc2CCc2ccc(Cl)cc21 [Clomipramine hydrochloride],0.992,1,0.874,1.01,0.976,0.957,1.01,0.962
Cc1ccccc1N1C(=O)c2cc(S(N)(=O)=O)c(Cl)cc2NC1C (configuration not stated) [Metolazone],0.994,0.984,0.996,0.991,0.99,1,1.02,0.997
Oc1ncnc2[nH]ncc12 [Allopurinol],0.996,1.03,1.02,1,1.03,1.04,0.999,0.99
COc1c2occc2c(OC)c2c(=O)cc(C)oc12 [Khellin],1,1.05,0.983,1.01,1,1.02,1.02,0.985
CCOC(=O)[N-]c1c[n+](N2CCOCC2)no1 [Molsidomine],1.02,1.02,1.03,1.01,0.999,0.991,1,1.01
O=C1Cc2cc(CCN3CCN(c4nsc5ccccc45)CC3)c(Cl)cc2N1 [Ziprasidone  hydrochloride monohydrate],1.02,1.06,1.01,1,1.03,1.07,1.02,1
COC(=O)C1=C(C)NC(C)=C(C(=O)OC)C1c1ccccc1[N+](=O)[O-] [Nifedipine],1,0.997,0.971,1,0.987,0.996,1.01,0.994
CC(=O)Oc1ccccc1C(=O)Oc1ccccc1C(=O)O [Acetylsalicylsalicylic acid],0.997,0.973,0.983,0.932,0.998,1.04,0.999,0.997
CO[C@@]1(NC(=O)Cc2cccs2)C(=O)N2C(C(=O)O)=C(COC(N)=O)CS[C@@H]21 [Cefoxitin sodium salt],0.00626 (active),0.0351 (active),0.307 (active),0.0451 (active),0.018 (active),0.0178 (active),0.00954 (active),0.0113 (active)
CC1CCc2c(N3CCC(O)CC3)c(F)cc3c(=O)c(C(=O)O)cn1c23 (configuration not stated) [Nadifloxacin],0.00794 (active),0.0399 (active),0.0237 (active),0.0176 (active),0.0102 (active),0.00997 (active),0.0247 (active),0.00372 (active)
CCC(Cc1c(I)cc(I)c(N)c1I)C(=O)O (configuration not stated) [Iopanoic acid],1.01,1.01,1.01,0.989,0.999,1,1.01,0.987
CO[C@@H]1[C@@H](O[C@@H]2O[C@H](C)[C@@H](O[C@H]3C[C@@](C)(O)[C@@H](OC(=O)CC(C)C)[C@H](C)O3)[C@H](N(C)C)[C@H]2O)[C@@H](CC=O)C[C@@H](C)[C@@H](O)/C=C/C=C/C[C@@H](C)OC(=O)C[C@H]1OC(C)=O [Josamycin],0.937 (active),0.995,0.0145 (active),0.971,0.0124 (active),0.00854 (active),0.967,0.0649 (active)
CN(c1nccc(=O)[nH]1)C1CCN(c2nc3ccccc3n2Cc2ccc(F)cc2)CC1 [Mizolastine],1.02,1.04,1.02,1.01,0.929,0.921,1.01,0.906
COC(=O)Nc1nc2cc(C(=O)c3cccs3)ccc2[nH]1 [Nocodazole],1.01,1.02,0.979,1,1.01,1.02,1.01,0.975
CN1C(=O)CC(c2ccccc2)C1=O (configuration not stated) [Phensuximide],1.01,1.04,1.03,1.02,1.02,1.04,1,0.993
CC1(C)O[C@@H]2C[C@H]3[C@@H]4CCC5=CC(=O)CC[C@]5(C)[C@@]4(F)[C@@H](O)C[C@]3(C)[C@]2(C(=O)CCl)O1 [Halcinonide],1,1.03,0.99,1,0.993,1,1.02,0.967
NC(=O)c1cccnc1 [Nicotinamide],1.02,1.06,1.05,1.01,1.07,1.1,0.996,1.01

# Reference: the supplement of paper PMC12350171
